G9a block: G9a (human) methyltransferase inhibition; Potency, µM (highest dose often 102 µM), without a hit: at the highest dose activity, negative = inhibition, most hits filed as inhibitors; G9a H3K9 monomethylation, AlphaScreen, 2 h; Q96KQ7; hit rate 8.8% among 350,000; also: potency is read from the fitted curve at half-maximal effect; % is scaled to controls: 0 for no effect and ±100 for the full control effect; nearly all actives have a fitted effect of over 75% in size
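Signal arises when biotinylated H3K9 peptide, once monomethylated, bridges streptavidin donor and antibody-captured acceptor beads. Enzyme at 20 nM was preincubated 15 min with test compounds; peptide 500 nM and SAM 20 uM then reacted for 2 h.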
Six1-Eya2 inh: Six1/Eya2 interaction inhibition. AlphaScreen GST-Six1/His-Eya2 binding, biochemical; active compounds read low. activity change, % (concentration not given with the values). hit rate 0.56% among 360,000. AID 651725; in the data active = activity change below about -65%; inconclusive = mostly about -30% to -63%; also: % is scaled to controls: 0 for no effect and ±100 for the full control effect
Target sequence (O00167 whole entry, looked up): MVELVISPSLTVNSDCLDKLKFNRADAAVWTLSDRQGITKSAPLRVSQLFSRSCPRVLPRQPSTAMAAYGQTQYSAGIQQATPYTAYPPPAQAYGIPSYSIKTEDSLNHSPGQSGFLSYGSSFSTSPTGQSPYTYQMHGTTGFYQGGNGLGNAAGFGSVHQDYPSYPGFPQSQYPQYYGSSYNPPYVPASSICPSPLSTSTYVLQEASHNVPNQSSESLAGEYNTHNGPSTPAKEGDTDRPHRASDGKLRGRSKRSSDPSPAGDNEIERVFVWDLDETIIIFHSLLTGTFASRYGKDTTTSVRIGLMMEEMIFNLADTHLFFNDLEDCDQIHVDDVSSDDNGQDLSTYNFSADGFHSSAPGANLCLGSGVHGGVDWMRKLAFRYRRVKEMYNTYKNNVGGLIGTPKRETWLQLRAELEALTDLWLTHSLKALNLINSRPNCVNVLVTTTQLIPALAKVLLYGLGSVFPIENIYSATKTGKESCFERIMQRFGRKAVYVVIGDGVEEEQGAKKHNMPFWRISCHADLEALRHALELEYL
Target sequence (Q15475 whole entry, looked up): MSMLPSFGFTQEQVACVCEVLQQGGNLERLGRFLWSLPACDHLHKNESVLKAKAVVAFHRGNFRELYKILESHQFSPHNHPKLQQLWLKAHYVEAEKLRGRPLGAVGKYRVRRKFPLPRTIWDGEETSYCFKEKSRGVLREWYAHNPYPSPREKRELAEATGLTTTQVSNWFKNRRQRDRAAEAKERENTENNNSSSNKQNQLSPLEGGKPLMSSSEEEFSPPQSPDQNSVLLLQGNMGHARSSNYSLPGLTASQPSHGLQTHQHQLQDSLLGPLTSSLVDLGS
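Six1/Eya2 binding was read as AlphaScreen signal after compounds were pinned into GST-Six1 plus His-tagged Eya2 (5X stock 250/500 nM) in pH 8.0 Tris/NaCl/TCEP buffer, beads added, then incubated 1 h, 37 C, dark.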
BAZ2B block: BAZ2B (human) inhibition. Potency, µM (titrated, usually from 114 µM), for inactives: at the top dose activity change, negative = inhibition, actives largely listed as inhibitors. AlphaScreen BAZ2B-H3K14Ac peptide displacement. Q9UIF8. hit rate 4.4% among 360,000; also: potency is read from the fitted curve at half-maximal effect; % is scaled to controls: 0 for no effect and ±100 for the full control effect; nearly all actives have a fitted effect of over 60% in size
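BAZ2B (50 nM) with biotin-H3(5-23)K14Ac peptide (50 nM) in PBS pH 7.4, 0.01% Tween-20, preformed 30 min, then compound 30 min at room temperature; top concentration 110uM. AlphaScreen streptavidin donor/nickel chelate acceptor beads (10 ug/mL final), 20 min dark, signal read.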
CtBP-E1A inh: blocks the CtBP interaction with E1A; AlphaScreen GST-E1A/His-CtBP binding, 1536-well; active compounds read low; hit rate 0.49% among 340,000; activity change, % (no concentration beside the values); in the data active = activity change below about -65%; inconclusive = mostly about -30% to -63%; also: % is scaled to controls: 0 for no effect and ±100 for the full control effect
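In 5 uL wells, 23 nL compound meets equimolar GST-E1A and His-CtBP (5X stock 125 nM each) for 2 h, 37 °C. Beads (5X, 50 ug/mL) then 1 h, 37 °C, dark.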
JMJD2A Tudor: JMJD2A Tudor domain (human) inhibition; hit rate 4.4% among 390,000; AlphaScreen JMJD2A-Tudor / H3K4me3 peptide binding; Potency, µM (highest dose often 114 µM), inactives show at the highest dose activity change, negative = inhibition, actives largely listed as inhibitors; O75164; also: potency is read from the fitted curve at half-maximal effect; % is scaled to controls: 0 for no effect and ±100 for the full control effect; nearly all actives have a fitted effect of over 50% in size
HP1b binding inh: inhibitors of HP1-beta chromodomain binding to methylated histone tails | P83916 | AlphaScreen HP1-beta / biotin-H3K9me3 peptide binding | Potency, µM (top dose mostly 114 µM), for inactives: at the top dose activity change, negative = inhibition, most hits filed as inhibitors | hit rate 0.56% among 390,000 | AID 540317; also: potency is read from the fitted curve at half-maximal effect; nearly all actives have a fitted effect of over 70% in size
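HP1-beta protein (50 nM final) preincubated 30 min at room temperature with biotinylated H3(1-18)K9me3 peptide (50 nM) in PBS pH 7.4, 0.01% Tween-20, then compound added for 30 min. AlphaScreen streptavidin donor/nickel chelate acceptor beads (10 ug/mL final), 30 min dark, luminescence read.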
An asterisk follows results filed as active; ? = inconclusive; / = not tested or not shown; ! = a repeat was not active; [ ] = remark or other dose. An excerpt weighted towards active compounds, which were near 10% of everything screened. Unless noted, calls follow the shape of the dose curve; as a rule, active = well fitted inhibition curve with a large enough effect; inconclusive = small, poorly fitted or top-dose-only effect; inactive = no such curve, though single readings can be large or run the other way.

SMILES | G9a block | Six1-Eya2 inh | BAZ2B block | CtBP-E1A inh | JMJD2A Tudor | HP1b binding inh
CCN(CC)S(=O)(=O)c1cccc(C(=O)NCC2CCCCC2)c1 | -9% | 5 | 2% | 4 | 28µM* | 8%
CN(CC(=O)Nc1ccc(C#N)cc1)CC(=O)Nc1ccc(N2CCOCC2)cc1 | ? | 0 | 11% | 8 | 40µM* | -7%
Cc1cc(C)cc(C(=O)NCCCN2CCOCC2)c1 | ? | -6 | -26% | 1 | -16% | 17%
COc1ccc(/C=C2\CCCC(C(=O)C(F)(F)F)=C2O)cc1 | 8.9µM* | 2 | 11% | -1 | -4% | 31%
CCN(CC)C(=O)C1=C(C)N(CCCN2CCCC2=O)C(=O)C(CC(=O)NCC2CCCCC2)C1 (centres undefined) | / | 8 | / | 5 | / | /
O=C(NCC1CC1)C1Cc2c(-c3ccccc3Oc3ccccc3)ccnc2O1 (centres undefined) | / | -2 | / | 1 | / | /
O=C(Nc1ccc(Br)cc1)c1ccc(F)c(S(=O)(=O)N2CCc3ccccc32)c1 | 19%[59 µM] | / | 6% | / | 1% | 29%
CNC(=O)c1c(NC(=O)c2cc(=O)c3cc(C)c(C)cc3o2)sc2c1CCCC2 | 2%[59 µM] | / | -8% | / | 2% | 11%
COc1ccc(C2=CC(c3ccc(OC)c(OC)c3)n3nnnc3N2)c(OC)c1 (centres undefined) | 50µM* | 22 | -28% | 22 | ? | 69%
COc1ccc(NC(=O)C(NS(=O)(=O)c2cccc3nsnc23)c2ccccc2)cc1 (centres undefined) | -25%[59 µM] | / | / | / | -28% | 13%
COc1ccc(N2CCN(C(=S)Nc3ccccc3OC)CC2)cc1 | 22%[0.501 µM] | -27 | -10% | -11 | -22% | -10%
Oc1ccc(N2CCN(c3ncnc4sc(-c5ccccc5)cc34)CC2)cc1 | 3.2µM* | -28 | 40µM* | -19 | 16µM* | ?
COc1cc(NC(=O)COC(=O)CCc2nc3ccccc3c(=O)[nH]2)cc(OC)c1 | / | -11 | / | 1 | -8% | 35%
CC1(C)O[C@@H]2C[C@H]3[C@@H]4CCC5=CC(=O)C=C[C@]5(C)[C@H]4C(O)C[C@]3(C)[C@]2(C(=O)CO)O1 (some centres undefined) | 11%[12.7 µM] | / | / | / | / | /
COCCn1c(CN2CCN(C(=O)c3ccco3)CC2)nc2c1c(=O)n(C)c(=O)n2C | / | -18 | -3% | ? | 0% | 42%
COc1cccc(NC(=S)N/N=C2/CCCCc3ccccc32)c1 | 40µM* | -21 | 40µM* | ? | ? | -29%
CCCn1c(SCC(=O)N2CCCC2)nc2c1c(=O)n(C)c(=O)n2C | 25% | 2 | -6% | 6 | -2% | 30%
Cc1nn(CCCC(=O)N2CCc3ccccc3C2)c(=O)c2cc3sccc3n12 | 79µM* | 2 | 1% | -1 | -10% | 34%
CCc1cccc(C)c1NC(=O)Cn1ccn(-c2ccc(F)cc2)c(=O)c1=O | -7%[59 µM] | / | 2% | / | 6% | 56%
CN(C)CCNc1nc2sc3c(c2c(=O)n1Cc1ccccc1)CCCCC3 | ? | -6 | 35µM* | -5 | 50µM* | -38%
CC1CN(Cc2cc(=O)oc3cc(O)c(Cl)cc23)CC(C)O1 (centres undefined) | 19% | 1 | -17% | / | 24% | 34%
COc1cccc(C2C(C(=O)c3sc(C)nc3C)=C(O)C(=O)N2CCN2CCOCC2)c1 (centres undefined) | 50µM* | -5 | -5% | -14 | ? | 23%
NC(=O)CC(NC(=O)Cc1ccc(Br)cc1)c1ccc(NCc2ccccn2)c([N+](=O)[O-])c1 (centres undefined) | -108%[59 µM] | ? | 79µM* | -27 | ? | 1%
CCCCSc1nc(CCC)cc(=O)[nH]1 | ? | 5 | 0% | 12 | -11% | 21%
O=S(=O)(c1ccccc1)c1nc(-c2ccco2)oc1NCCCN1CCOCC1 | 14µM* | -4 | -30% | 0 | -3% | 27%
SMILES | G9a block | Six1-Eya2 inh | BAZ2B block | CtBP-E1A inh | JMJD2A Tudor | HP1b binding inh
CCOc1ccccc1NC(=O)COC(=O)CN(C)S(=O)(=O)c1ccc(C)cc1 | -4%[59 µM] | -2 | -21% | 7 | 89µM* | 7%
CCCNC(=O)OC1CC2CC1[C@H]1CCCCN1C2=O (some centres undefined) | / | 7 | / | -15 | / | /
COC(=O)c1ccc(/C=C(\C#N)C(=O)NC(C)c2ccccc2)cc1 (centres undefined) | 50µM* | -7 | -3% | -28 | -31% | 12%
C/C(=N\Nc1ccc(F)cc1F)c1ccc(Br)s1 | 8.9µM* | -7 | -2% | 10 | -15% | ?
O=C(CSc1nc(-c2ccccc2)ns1)NCC1CCCO1 (centres undefined) | 22µM* | -6 | -16% | -7 | -4% | -6%
Cn1cccc1/C=N/N1CCN(Cc2ccc(Cl)cc2)CC1 | 40µM* | ? | 32µM* | -12 | 50µM* | 40µM*
Cc1cc(NC2CCCCC2)nc(-c2ccccc2O)n1 | 18µM* | 12 | 56µM* | 16 | 7.9µM* | ?
Cc1ccc(C)c(CN2C(=O)COc3ccc(C(=O)c4ccccc4C(=O)O)cc32)c1 | 7% | -4 | -24% | 11 | -17% | 30%
Cc1cccc(C(=O)NCCNC(=O)c2cccc(C)c2)c1 | 13%[59 µM] | 5 | -5% | -2 | -8% | 64%
O=C1/C(=C/c2ccccc2F)SC(=S)N1CC(=O)N1CCCCC1c1cccnc1 (centres undefined) | 5µM* | -27 | ? | / | 19% | 43%
O=C(Nc1ccccc1C(=O)N1CCN(Cc2ccccc2)CC1)c1ccccc1 | 15% | 3 | -33% | -4 | -10% | 11%
CN1CCc2c(sc3nc(SCC(=O)N4CCOCC4)n(-c4ccc(Cl)cc4)c(=O)c23)C1 | 71µM* | -14 | ? | -80* | -25% | 5%
O=[N+]([O-])c1cc(-c2ccc(C(=S)N3CCOCC3)o2)ccc1Cl | 1.8µM* | ? | 32µM* | ? | 40µM* | 10µM*
CC(=O)C1=C(O)C(=O)N(c2ccccn2)C1c1ccccc1[N+](=O)[O-] (centres undefined) | ? | 1 | ? | 6 | 20µM* | 29%
CCN1CCCc2cc(CN(CCN3CCOCC3)C(=S)Nc3ccc(OC)cc3)ccc21 | 2%[59 µM] | -8 | -29% | / | -20% | 24%

Assay outcomes (PubChem BioAssay)
